PubChem BioAssay (NCATS)
Results filed as inconclusive are left out. Values without a mark were called inactive. Activity calls are given as the source filed them. Calls follow the shape of the dose curve; as a rule, active = well fitted cell-killing curve with a large enough effect; inconclusive = small, poorly fitted or top-dose-only effect, or effect the other way; inactive = no such curve, though single readings can be large or run the other way.

Experiment: Quantitative High-Throughput drug screen in 47 multiple myeloma cell lines against the NCATS MIPE library collection: XG1_PLB cell viability assay (AID 1919866); also: nearly all actives have a fitted effect of over 35% in size
Conditions: CellTiter-Glo ATP, 48 h; series mostly up to 45.8 µM; viability: at the top concentration
Outline: (§1)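 MIPE 4.0 approved/investigational drugs; 500 cells/well; 48 h 37 °C humidified 5% CO2; CTG luminescence readout; DMSO = 100%, media = 0% viability.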
Potency is read from the fitted curve at half-maximal effect.

Structure (SMILES) | viability [%] | Potency
CC(C)OC(=O)C1=CN(C(=O)c2ccc(F)c(F)c2)CC(C)(C)c2c1[nH]c1ccccc21 | 84.9 | 
NC(=O)C1CCCc2c1[nH]c1ccc(Cl)cc21 (stereo not given) |  | 16.6 µM (active)
CCC(C)N(C)C(=O)c1cc2ccccc2c(-c2ccccc2Cl)n1 (stereo not given) |  | 5.26 µM (active)
CCN(CC)CCCC(C)Nc1ccnc2cc(Cl)ccc12 (stereo not given) |  | 10.5 µM (active)
Cc1cnc(Nc2ccc(OCCN3CCCC3)cc2)nc1Nc1cccc(S(=O)(=O)NC(C)(C)C)c1 |  | 0.469 µM (active)
CC(C)NCC(O)COc1ccc(COCCOC(C)C)cc1 (stereo not given) | 117 | 
CC1(C)Cc2c(-c3ccccc3)c(-c3ccc(Cl)cc3)c(CC(=O)O)n2C1 |  | 14.8 µM (active)
COc1nc(-c2ccc3c(c2)OCO3)n(-c2ccc(NC(=O)CSc3ccccc3)cc2)n1 | 124 | 
NC(N)=NC(=O)c1nc(Cl)c(N)nc1N |  | 8.33 µM (active)
CCCC(CCC)C(=O)O |  | 20.9 µM (active)
Cc1ccccc1C(OCCN(C)C)c1ccccc1 (stereo not given) | 118 | 
CCCc1nc2c(C)cc(-c3nc4ccccc4n3C)cc2n1Cc1ccc(-c2ccccc2C(=O)O)cc1 |  | 20.9 µM (active)
Cc1c(C)c2c(c(C)c1O)CCC(C)(COc1ccc(CC3SC(=O)NC3=O)cc1)O2 (stereo not given) | 83.9 | 
O=S(=O)(N=Cc1c(O)ccc2ccccc12)c1cccs1 |  | 20.9 µM (active)
O=c1n(CCCN2CCN(c3cccc(Cl)c3)CC2)nc2ccccn12 | 107 | 
CCc1cc(Nc2nccc(-c3c(-c4ccc(OC)c(C(=O)Nc5c(F)cccc5F)c4)nc4ccccn34)n2)c(OC)cc1N1CCC(N2CCN(S(C)(=O)=O)CC2)CC1 |  | 1.18 µM (active)
COCC(=O)NCC=Cc1ccc2ncnc(Nc3ccc(Oc4ccc(C)nc4)c(C)c3)c2c1 |  | 20.9 µM (active)
NC(=O)c1cnccn1 | 124 | 
OC(CN1CCC(Cc2ccc(F)cc2)CC1)c1ccc(Cl)cc1 (stereo not given) | 92.9 | 
Nc1cccc(S(=O)(=O)N2CCCN(S(=O)(=O)c3ccc4c(c3)OCCO4)CC2)c1 |  | 7.43 µM (active)
Cn1c(=O)c(F)c(Nc2ccc(I)cc2F)c2c(=O)n(C[C@@H](O)CO)cnc21 | 62.1 | 
Cc1ccccc1C(C(=O)NC1CCCC1)N(C(=O)Cn1cnc2ccccc21)c1cccc(F)c1 (stereo not given) |  | 18.7 µM (active)
O=C(C=Cc1ccc(/C=C/C(=O)Nc2ccc(C3=NCCN3)cc2)cc1)Nc1ccc(C2=NCCN2)cc1 | 109 | 

Experiment: Quantitative High-Throughput drug screen in 47 multiple myeloma cell lines against the NCATS MIPE library collection: VP6_DJ cell viability assay (AID 1919867); also: nearly all actives have a fitted effect of over 40% in size;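 as to viability (% of DMSO): 100% = DMSO-only wells and 0% = wells with media alone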
Conditions: ATP luminescence, 48 h; series mostly up to 45.8 µM; viability (% of DMSO): at the top concentration
Outline: as §1

Structure (SMILES) | Potency | viability (% of DMSO) [%]
CC(C)OC(=O)C1=CN(C(=O)c2ccc(F)c(F)c2)CC(C)(C)c2c1[nH]c1ccccc21 | 1.87 µM (active) | 
NC(=O)C1CCCc2c1[nH]c1ccc(Cl)cc21 (stereo not given) | 3.32 µM (active) | 
CCC(C)N(C)C(=O)c1cc2ccccc2c(-c2ccccc2Cl)n1 (stereo not given) | 6.62 µM (active) | 
CCN(CC)CCCC(C)Nc1ccnc2cc(Cl)ccc12 (stereo not given) | 11.8 µM (active) | 
Cc1cnc(Nc2ccc(OCCN3CCCC3)cc2)nc1Nc1cccc(S(=O)(=O)NC(C)(C)C)c1 | 0.332 µM (active) | 
OC[C@H](Cc1ccccc1)Nc1nc(Oc2ccc3c(c2)CCC3)nc2c1ncn2Cc1ccc(-c2ccccc2)cc1 |  | 96.3
COc1cc2c(cc1OC)CN(CCc1ccc(NC(=O)c3cccc4c(=O)c5cccc(OC)c5[nH]c34)cc1)CC2 |  | 158
CC1(C)Cc2c(-c3ccccc3)c(-c3ccc(Cl)cc3)c(CC(=O)O)n2C1 | 14.8 µM (active) | 
O=C1CCc2cc(OCCCCc3nnnn3C3CCCCC3)ccc2N1 |  | 78
Cc1cccc(-c2[nH]c(C(C)(C)C)nc2-c2ccc3nccnc3c2)n1 | 2.96 µM (active) | 
CCCC(CCC)C(=O)O | 18.7 µM (active) | 
Cc1ccccc1C(OCCN(C)C)c1ccccc1 (stereo not given) |  | 160
CCCc1nc2c(C)cc(-c3nc4ccccc4n3C)cc2n1Cc1ccc(-c2ccccc2C(=O)O)cc1 | 16.6 µM (active) | 
Cc1c(C)c2c(c(C)c1O)CCC(C)(COc1ccc(CC3SC(=O)NC3=O)cc1)O2 (stereo not given) |  | 123
CCc1cc(Nc2nccc(-c3c(-c4ccc(OC)c(C(=O)Nc5c(F)cccc5F)c4)nc4ccccn34)n2)c(OC)cc1N1CCC(N2CCN(S(C)(=O)=O)CC2)CC1 | 2.64 µM (active) | 
COc1ccc(-c2c(-c3ccc(O)cc3O)n[nH]c2C)cc1 | 34 µM (active) | 
c1ccc(-c2nn3c(c2-c2ccnc4cc(OCCN5CCOCC5)ccc24)CCC3)nc1 | 1.87 µM (active) | 
Cc1n[nH]c(C)c1Cc1sc2c(c1C(=O)N1C[C@H](O)CO1)c(=O)n(C)c(=O)n2CC(C)C |  | 123
COCC(=O)NCC=Cc1ccc2ncnc(Nc3ccc(Oc4ccc(C)nc4)c(C)c3)c2c1 | 18.7 µM (active) | 
Nc1cccc(S(=O)(=O)N2CCCN(S(=O)(=O)c3ccc4c(c3)OCCO4)CC2)c1 | 8.33 µM (active) | 
Cc1ccccc1C(C(=O)NC1CCCC1)N(C(=O)Cn1cnc2ccccc21)c1cccc(F)c1 (stereo not given) | 2.35 µM (active) | 
O=C(C=Cc1ccc(/C=C/C(=O)Nc2ccc(C3=NCCN3)cc2)cc1)Nc1ccc(C2=NCCN2)cc1 |  | 119
